Screening data (PubChem)
HT1080 IDH1KD tx: toxicity to HT-1080 IDH1 knockdown cells (counter line); HT-1080 IDH1 knockdown viability, ATP luminescence, 48 h; Potency, µM (doses to about 46.1 µM), most hits filed as cytotoxic; 2% of 360,000 active
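Using the IDH1-knockdown HT-1080 line run in the same batch and compound series as the NT line, viability after 48 h at 37 °C was determined by CellTiter-Glo luminescence and expressed as % activity.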
TDP1 cell noCPT: qHTS for Inhibitors of human tyrosyl-DNA phosphodiesterase 1 (TDP1): qHTS in cells in absence of CPT. DT40 Tdp1-/- hTDP1 cells, no CPT, ATP luminescence, 48 h. Potency, µM (doses to about 46.2 µM), most hits filed as inhibitors. 15% of 420,000 active; note: nearly all actives have a fitted effect of over 55% in size
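Readout: luminescence from CellTiter-Glo after 30 min in the dark at RT. Cells: DT40 Tdp1-/- with stable hTDP1, 400/well. Exposure: compounds alone, ≥48 hr, 37 °C.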
KB-V1 MDR tox: KB-V1 MDR subline cytotoxicity; KB-V1 MDR cells viability, CellTiter-Glo, 72 h; Potency, µM (top dose mostly 46.1 µM), usual class: cytotoxic; 3.4% of 400,000 active; AID 1347076; note: nearly all actives have a fitted effect of over 60% in size
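Cytotoxicity via CellTiter-Glo luminescence after 72 h compound exposure at 37 degrees C. Cells: drug-selected KB-V1 line, DMEM phenol-red free plus 10% FBS. Compounds tested at multiple concentrations; normalized data fitted to concentration-effect curves.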
KB-3-1 cytotox: kills parental KB-3-1 adenocarcinoma cells. Potency, µM (highest dose often 46.1 µM), hits mostly cytotoxic. KB-3-1 viability, CellTiter-Glo ATP luminescence, 72 h. 1.4% of 400,000 active. AID 1347075; note: nearly all actives have a fitted effect of over 60% in size
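Cytotoxicity in the drug-sensitive parental line KB-3-1 was scored as loss of CellTiter-Glo luminescence following 72 h incubation with compound. Values come from curve fitting of normalized concentration-response data.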
HT1080-NT tox: kills 2HG-producing HT-1080-NT fibrosarcoma cells; Potency, µM (titrated, usually from 46.1 µM), usual class: cytotoxic; 1.6% of 360,000 active; HT-1080-NT fibrosarcoma viability, CellTiter-Glo ATP luminescence, 48 h;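 note: NT is the 2HG producing partner of a matched IDH1 knockdown line; nearly all actives have a fitted effect of over 55% in size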
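HT-1080-NT; 750 cells/well; 5% FBS RPMI; 48 h compound, 37 degrees C; CellTiter-Glo luminescence; curve fitting and curve-class assignment.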
DT40 TDP1 CPT: DT40-hTDP1 cell growth loss with CPT | chicken DT40 Tdp1-/-;hTDP1 cells + 20 nM CPT, ATP luminescence, 48 h | Potency, µM (highest dose often 46.2 µM), actives largely listed as inhibitors | 12% of 420,000 active | AID 686979; note: nearly all actives have a fitted effect of over 55% in size
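Chicken DT40 Tdp1-/- cells stably complemented with human TDP1 were seeded at 400 cells/well in medium containing 20 nM camptothecin, exposed to pin-transferred compounds, and grown at 37 °C for at least 48 hr. Viability was read as ATP luminescence.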
Large screens that a line does not name were inactive. Hits are enriched below; roughly 19% of the tested compounds scored in any of these assays. Calls come from the whole dose curve; as a rule, active = well fitted curve in the direction sought with a large enough effect; inconclusive = small, poorly fitted or top-dose-only effect, or another doubt; inactive = no such curve, though single readings can be large; an effect the other way counts as inactive or inconclusive.

Nc1nnc(SCC(=O)Nc2cccc(F)c2)s1	none (no result: HT1080 IDH1KD tx, HT1080-NT tox)
C=CC[C@@H](CC(=O)N[C@H](CO)Cc1ccccc1)C(=O)N[C@@H](COC(=O)[C@H](CC=C)CC(=O)OC(C)(C)C)Cc1ccccc1	TDP1 cell noCPT 23µM, KB-3-1 cytotox inconclusive, DT40 TDP1 CPT 21µM
O=C(Nc1ccc(S(=O)(=O)Nc2ccccc2)cc1)C1CC1	TDP1 cell noCPT inconclusive, DT40 TDP1 CPT inconclusive
COc1ccccc1NC(=O)CC1SC(=N)N(c2ccccc2)C1=O (stereo not given)	TDP1 cell noCPT inconclusive, KB-V1 MDR tox inconclusive
COc1ccccc1Nc1nnc(SCC2CCCCO2)s1 (stereo not given)	HT1080 IDH1KD tx 15µM, TDP1 cell noCPT inconclusive, KB-V1 MDR tox 9.2µM, KB-3-1 cytotox 16µM, HT1080-NT tox 16µM, DT40 TDP1 CPT 6.5µM
COc1ccc(C2/C=C\CN(S(=O)(=O)c3ccc(C)cc3)CC(=O)N2Cc2cccc(F)c2)cc1 (stereo not given)	TDP1 cell noCPT inconclusive, DT40 TDP1 CPT 15µM
COC(=O)c1cnc(Nc2nc(C(N)Cc3ccc(Cl)cc3)cs2)nc1C(F)(F)F (stereo not given)	HT1080 IDH1KD tx inconclusive, TDP1 cell noCPT 23.1µM, KB-3-1 cytotox inconclusive, HT1080-NT tox inconclusive, DT40 TDP1 CPT inconclusive
Cc1nc2c(-c3ccccc3)c(C)nn2c(C)c1CCC(=O)NC(C)c1ccccc1 (stereo not given)	TDP1 cell noCPT inconclusive (no result: HT1080 IDH1KD tx, HT1080-NT tox)
CCOC(=O)CNC(=O)c1ccc(C)cc1	none
COc1cc(C)c(NC(=S)Nc2ccc(Cl)c(Cl)c2)cc1OC	TDP1 cell noCPT inconclusive, DT40 TDP1 CPT inconclusive
NC(CCc1ccccc1)c1csc(Nc2cnccn2)n1 (stereo not given)	TDP1 cell noCPT 13µM, KB-V1 MDR tox inconclusive, KB-3-1 cytotox inconclusive, HT1080-NT tox inconclusive, DT40 TDP1 CPT 23.1µM
Cc1ccc(S(=O)(=O)Nc2cc3c(cc2NCc2ccccc2)n(C)c(=O)n3C)cc1	TDP1 cell noCPT 16µM, DT40 TDP1 CPT 9.2µM (no result: HT1080 IDH1KD tx, HT1080-NT tox)
CN1/C(=C/C=N/n2cnnc2)C(C)(C)c2ccccc21	TDP1 cell noCPT 23.1µM, KB-V1 MDR tox inconclusive, DT40 TDP1 CPT 18.4µM
Cc1cccc(NC(=S)/N=C(\N)Nc2nc(C)c3ccc(C)cc3n2)c1	HT1080 IDH1KD tx inconclusive, TDP1 cell noCPT 12µM, DT40 TDP1 CPT 15µM
COc1ccc2c3n(nc2c1)CCN=C3c1ccc(C)cc1	TDP1 cell noCPT inconclusive, KB-V1 MDR tox inconclusive, DT40 TDP1 CPT 16µM
CC(C)C[C@H]1CNC(=S)N1C[C@H]1CCCN1C[C@H](Cc1ccc(O)cc1)N1C[C@H](CC(C)C)N(CCc2ccccc2)C1=S	TDP1 cell noCPT 20.6µM, KB-V1 MDR tox inconclusive, KB-3-1 cytotox inconclusive, DT40 TDP1 CPT inconclusive
CC1=CCC2C(=O)N(c3cccc(C(=O)Nc4ccccc4Cl)c3)C(=O)C2C1 (stereo not given)	none (no result: KB-V1 MDR tox, KB-3-1 cytotox)
O=[N+]([O-])c1ccc(NNC(=S)Nc2ccccc2)cc1	HT1080 IDH1KD tx inconclusive, TDP1 cell noCPT 2.8µM, KB-V1 MDR tox inconclusive, KB-3-1 cytotox inconclusive, HT1080-NT tox 20µM, DT40 TDP1 CPT 4.5µM
CC(=O)Oc1cc2c(c3ccccc13)CCC2=O	TDP1 cell noCPT inconclusive
Cc1ccc(C)c(NC(=O)Nc2nnc(N(CC(C)C)CC(C)C)s2)c1	TDP1 cell noCPT inconclusive, DT40 TDP1 CPT inconclusive (no result: HT1080 IDH1KD tx, HT1080-NT tox)
CCOC(=O)c1cnc(-c2ccccc2)nc1N1CC(C)OC(C)C1 (stereo not given)	TDP1 cell noCPT inconclusive, KB-V1 MDR tox inconclusive, DT40 TDP1 CPT inconclusive
CCN(CC)S(=O)(=O)c1ccc(S(=O)(=O)N2CCCC2)cc1	none
CCCCn1c(=O)[nH]c(=O)c2c1nc(-c1ccccc1OC(F)F)n2C	none
COc1ccc(CCNC(=O)c2cc(Nc3cc(C)cc(C)c3)nc3ccccc23)cc1OC	TDP1 cell noCPT 8.2µM, KB-3-1 cytotox inconclusive, DT40 TDP1 CPT 8.2µM (no result: HT1080 IDH1KD tx, HT1080-NT tox)
C=CCOC(=O)C1=C(C)OC(N)=C(C#N)C1c1ccoc1 (stereo not given)	none
Cc1ccc(C(=O)Nc2cccc(NC(=O)c3ccc(C)cc3)n2)cc1	TDP1 cell noCPT inconclusive, KB-V1 MDR tox inconclusive
O=C1N=NC2=C1c1c3ccccc3c(O)n1CC2	none
COc1ccccc1OC[C@H](O)CO	none
CS(=O)(=O)c1ccc(Nc2nc(C(N)c3ccccc3Cl)cs2)cc1 (stereo not given)	HT1080 IDH1KD tx inconclusive, TDP1 cell noCPT inconclusive, KB-V1 MDR tox inconclusive, KB-3-1 cytotox inconclusive, DT40 TDP1 CPT inconclusive
Cc1ccccc1NC(=O)CC1SC(=O)N(c2ccccc2)C1=O (stereo not given)	TDP1 cell noCPT 4.6µM, DT40 TDP1 CPT 6.5µM
COc1ccc(C=NNC(=O)CCCC(=O)NN=Cc2ccc(OC)c(OC)c2)cc1OC	DT40 TDP1 CPT inconclusive
CCn1c(SCC(=O)N2CCCCCC2)nc2ccccc2c1=O	TDP1 cell noCPT inconclusive, KB-V1 MDR tox 9.2µM, DT40 TDP1 CPT 21µM
O=C(Cc1ccc([N+](=O)[O-])cc1)OCc1ccc([N+](=O)[O-])cc1	none
Cc1ccc(NC(=O)COC(=O)c2cccc(S(=O)(=O)N3CCCCCC3)c2)cc1	none
CCCN(C)C1CN(Cc2cn(Cc3cc(C)cc(C)c3)nn2)S(=O)(=O)C1 (stereo not given)	none
CCOc1ccc(N2C(=O)CC(Sc3nc(O)c(CC)c(=O)[nH]3)C2=O)cc1 (stereo not given)	none
CCN(CC)S(=O)(=O)c1cc(NC(=O)CN2CCN(c3ccccn3)CC2)ccc1C	TDP1 cell noCPT 23µM, DT40 TDP1 CPT 13µM
COc1cccc(NC(=O)CN(C)C(=O)C2=COCCO2)c1	none
CCCC(C)c1nnc(NC(=O)COc2ccc3c(c2)OCO3)s1 (stereo not given)	HT1080 IDH1KD tx inconclusive, HT1080-NT tox inconclusive
C/C(N)=C(/C#N)C(=O)CSc1nc2cc(Cl)ccc2s1	KB-V1 MDR tox inconclusive, HT1080-NT tox 35µM, DT40 TDP1 CPT inconclusive
CCOC(=O)c1c(C)[nH]c(C(=O)COC(=O)CNC(=O)c2ccc(Cl)cc2)c1C	TDP1 cell noCPT inconclusive, KB-V1 MDR tox 4.11µM
C/C=C/C=[N+](\[O-])C(C)/C(=N/O)c1ccc(F)cc1 (stereo not given)	none
COc1ccc2nc(SCC(=O)N3CCCCC3)c(C#N)cc2c1	TDP1 cell noCPT inconclusive
O=C(c1ccc2c(=O)n3c(nc2c1)CCCCC3)N1CCCCC1	none
COc1ccc(-c2noc(C3CCCN(C(=O)c4ccccc4OC)C3)n2)cc1OC (stereo not given)	TDP1 cell noCPT inconclusive, DT40 TDP1 CPT inconclusive
NC(=O)c1cccc(Nc2nc(C(N)CCc3ccccc3)cs2)n1 (stereo not given)	HT1080 IDH1KD tx inconclusive, TDP1 cell noCPT 2.91µM, HT1080-NT tox inconclusive, DT40 TDP1 CPT 2.06µM
O=C(Nc1nnc(-c2ccco2)o1)c1ccc2ccccc2c1	TDP1 cell noCPT 21µM, KB-3-1 cytotox inconclusive, DT40 TDP1 CPT inconclusive
